In ChEMBL document CHEMBL3988442, “University of Dundee, Small-Polar-MMV Screening Library” (2021):
Screen size: about 48,000 compounds; about 13,000 (27%) showed an effect of 50% or more. The list shows a part of the results.

Tested on: Wolbachia pipientis
Assay: Anti-Wolbachia Cell-Based Screen
Assay type: functional
Parameters: scale not given: in the data most compounds retested in dose-response had high values
Details: 5 µM

Structure (SMILES) | Percent Effect
CC(=O)c1cccc(OCCCC(=O)N(C)Cc2cnn(C)c2)c1 | -7.913%
Cn1c(CO)nnc1CC1CCN(Cc2ccc(C#N)cc2)CC1 | 25.57%
CCOc1c(CNCCCn2ccnc2)cc(Cl)cc1OC.Cl.Cl | 2.415%
O=C(C1CC1)N1CC[C@H](c2nnc(-c3ccccc3F)o2)C1 | -4.544%
O=C(O)[C@H]1CCCN1CCOc1cccc(Cl)c1 | -3.257%
O=C(NCCc1cc(=O)[nH]cn1)c1[nH]nc2c1CCCC2 | -3.827%
Cc1cc(C)n(CC2(CNC(=O)C(c3ccccc3C)N(C)C)CC2)n1 (configuration not stated) | -3.627%
Cc1cscc1C(=O)NC1CC(=O)N(C(C)C)C1=O (configuration not stated) | -19.94%
COCCN(C)C[C@@H]1CCC[C@@H]2CN(c3cc(OC)ncn3)C[C@@H]21.O=C(O)C(F)(F)F | -6.847%
CN1CC(=O)N(c2cnn(C)c2)CC12CCN(Cc1nccn1C)C2.O=C(O)C(F)(F)F.O=C(O)C(F)(F)F (configuration not stated) | -9.756%
CN1[C@@H](C(=O)NCC2CC2)C[C@@H]2CN(Cc3ccoc3)C[C@@H]21 | 87.47%
COc1cc(C(=O)NCC2CCCO2)nc2c(C)cc(F)cc12 (configuration not stated) | 102.3%
Cc1cc(-c2nccs2)nc(C2CCN(Cc3ccccn3)CC2)n1 | 103.9%
Cc1cccc(NS(=O)(=O)c2cc3c(c(C(=O)O)c2)OCCO3)c1 | 105.7%
CN1CCC(C(=O)N2CCC(=Cc3cccc(F)c3)CC2)CC1=O (configuration not stated) | -1.128%
CC(=O)Nc1ccc2nc(CN(C)Cc3snnc3C)ccc2c1 | 89.45%
OCCn1nccc1C1CCN(CCCOc2ccc(F)cc2)CC1 | -1.646%
CCOCC1CN(CCN2CCCCC2)Cc2cnn(C)c21.O=C(O)C(F)(F)F.O=C(O)C(F)(F)F.O=C(O)C(F)(F)F (configuration not stated) | 3.922%
COc1ccc2nc(CCNC(=O)c3cc(CC(C)C)no3)[nH]c2c1 | 0.008091%
CC(c1ccccn1)N(C)C(=O)NCCn1c(=O)oc2ccccc21 (configuration not stated) | -13.01%
CN(C)C(C)(C)CNC(=O)C(C)(C)c1ccccc1F | -19.41%
CC(C)(C)n1ncc2c(=O)[nH]c(N3CCC4(CCCCC4)C3)nc21 | -1.553%
CCOCC(=O)N1CCC2(CC1)COCCN2CCOC.O=C(O)C(F)(F)F | 1.249%
CCN(CC)Cc1ccc(C(=O)N2CCCCC2Cn2cccn2)o1 (configuration not stated) | -4.824%
COc1cccc(CN2CCC3(CC2)CCN(C(=O)[C@@H]2CCCO2)C3)c1.O=C(O)C(F)(F)F | 105.3%
CC(C)N(C)S(=O)(=O)N(C)Cc1ccc2c(c1)OCCO2 | 98.7%

Structure (SMILES) | Percent Effect
Cc1nc(-c2cn(CCN)nn2)n(-c2ccc3c(c2)CCC3)n1 | -87.51%
CC(=O)c1ccc(N2CCN(C(=O)c3cc(C(C)C)nn3C)CC2)cc1 | -2.718%
O=C(c1ccoc1)N1Cc2cnn(CC3CC3)c2C(COCC2CC2)C1 (configuration not stated) | 83.82%
O=C(N1CCCCC1)N1CCN(c2ccc(Cl)nn2)C(=O)C1 | 123%
CN(C)C(=O)NCc1ncn2c1CN(Cc1cccs1)CCC2.O=C(O)C(F)(F)F.O=C(O)C(F)(F)F | 0.9692%
Cl.Fc1cccc(CN2CCC(c3cc4ncccc4cn3)CC2)c1F | 64.82%
COC(=O)CNC(=O)c1cccc(C(=O)N(C)c2ccccc2)c1 | -13.83%
Cc1nc(C2CCCN(C(=O)COCc3ccccc3Cl)C2)no1 (configuration not stated) | -13.21%
CCn1cnnc1CNC(=O)N(C)Cc1cccc(OC(F)F)c1 | 110.2%
O=C(O)C(F)(F)F.c1ccc(CCNCC2Cn3nncc3CO2)cc1 (configuration not stated) | -6.101%
O=C(N1CCCC1)N1CCCC2(CCN(c3ccsc3)C2=O)C1 (configuration not stated) | -11.99%
Cc1ccccc1N1CCCN(CC2(O)CCCNC2)CC1 (configuration not stated) | -10.43%
Cc1cccc(NC(=O)c2ccc(-n3cncn3)nn2)n1 | -9.734%
CN(CCC#N)C(=O)C(C)(C)Oc1ccc(C(N)=O)cc1 | 113.2%
CC(C)n1ccnc1CN1CCCN(C(=O)c2nccnc2N)CC1 | 3.581%
Cc1cc(CN2CCc3nc(C(C)C)nc(O)c3CC2)c(C)s1 | 120.7%
Cc1ccc(F)cc1NC(=O)C1CCCN1C(=O)C(C)C (configuration not stated) | -3.665%
OC1(Cn2ccc3ncccc32)CCN(Cc2cc(F)cc(F)c2)CC1 | 107.3%
CC(C)c1cc(C(=O)N[C@H]2CN(C3CCOCC3)C[C@@H]2C2CC2)no1 | -8.943%
CN1C(=O)c2ccc(C(=O)N(Cc3cnn(C)c3)C3CC3)cc2C1=O | 106.1%
CNC(=O)c1cc2c(nc1NCC1CC1)CCN(S(=O)(=O)C1CC1)CC2 | 20.95%
Cc1cc(C(=O)N2CCCC(c3ccc(C(=O)O)cc3)C2)c(C)o1 (configuration not stated) | 108.3%
Cc1nc(NC2CCS(=O)(=O)CC2)cc(C2CCCNC2)n1 (configuration not stated) | 5.772%
Cc1nn(C)c(C)c1NC(=O)CN1CCCC1c1noc(C(C)C)n1 (configuration not stated) | -6.278%
Cc1cccc(CC(=O)NS(=O)(=O)c2ccc(F)c(F)c2)c1 | -13.3%
O=C(O)COc1ccc(Cl)cc1CN1CCC2(CCNCC2)CC1 | -7.41%

Structure (SMILES) | Percent Effect
O=C(NCC1(O)CCOc2ccccc21)Nc1ccc2c(c1)OCO2 (configuration not stated) | 5.05%
CCCN(CC)c1ccc(C(=O)N2CCCC2c2cnn(C)c2)cn1 (configuration not stated) | 104.2%
CN1Cc2c(C(=O)Nc3cccnc3)ncn2-c2ccccc2S1(=O)=O.O=C(O)C(F)(F)F | -4.618%
O=C(O)C(F)(F)F.O=S(=O)(C1CC1)N1CCC2(CC1)CN(Cc1nccs1)CCO2 | 4.912%
Cc1nc2[nH]cnc(NCCN3CCCC3)c-2n1 | 101.2%
O=C(CN1C(=O)CCC1=O)N1CCC(CSCc2ccco2)CC1 | -7.09%
c1cc(CN2CCCC3(CCN(CC4CCCO4)CC3)C2)n[nH]1 (configuration not stated) | 86.72%
CN(Cc1ccco1)C(=O)c1ccc(=O)n(C)c1 | 12.27%
CC(C)CN(Cc1ccsc1)C(=O)CCCn1cncn1 | 5.825%
Cc1ccc(N(C)S(=O)(=O)c2cc(C(=O)O)cs2)cc1 | 139%
Cc1ncc(S(C)(=O)=O)c(C2CCCNC2)n1 (configuration not stated) | 6.84%
O=c1n(CC2CCCCO2)nc(CC2CCNCC2)n1-c1ccccc1 (configuration not stated) | 26.34%
Cc1nc(Nc2ncccn2)cc(C2CCCN2C2CCOCC2)n1 (configuration not stated) | -10.06%
COc1ncccc1NC(=O)N(Cc1ccc(C)o1)C1CC1 | -9.414%
Cc1cc(C)c(OCC(=O)NS(=O)(=O)c2cccnc2)c(C)c1 | -6.374%
CCOc1cccc(C(=O)NCCC(=O)NCc2ccncc2)c1 | 103.5%
Cc1cc(NC(=O)C(C)N2CCN(c3nc(C)cs3)CC2)on1 (configuration not stated) | 1.656%
CCN(C)c1ccc(C(=O)N(CCOC)Cc2ccccn2)cc1 | -4.982%
O=S(=O)(C1CC1)N1CCc2ncc(Cn3cccn3)n2CC1 | -13.53%
CCS(=O)(=O)N1CCc2cc(C(=O)NC)c(NCC(C)C)nc2CC1 | -9.983%
c1ccc(CN(Cc2cccc3cnccc23)CC2CCCO2)nc1 (configuration not stated) | 15.94%
Cc1cccc(N2CCC(N3CCC4(CCCNC4=O)C3)CC2)c1C (configuration not stated) | 11.3%
Cc1cnc(N2CCC3(CC2)CN(c2ccsc2)C(=O)CO3)nc1.O=C(O)C(F)(F)F | 15.19%
CN(Cc1c[nH]nc1-c1ccc(F)cc1F)Cc1nccn1C | -2.031%
CN1CCC(N(C)C[C@H]2CC[C@@H](Cc3ccc4c(cnn4C)c3)O2)CC1 | -7.23%
O=C1[C@H]2CN(S(=O)(=O)c3cccs3)C[C@H]2CN1CC1CC1 | -15.27%

Structure (SMILES) | Percent Effect
O=C(NCc1ccccc1CN1CCC(O)CC1)Nc1ccncc1 | -8.548%
O=C(C1=CC2(CCN(CCO)CC2)c2ccccc21)N1CCCC1.O=C(O)C(F)(F)F | -8.81%
CCc1ccc(S(=O)(=O)N2CCC3(CC(C(=O)NC)=NO3)C2)cc1 (configuration not stated) | 16.22%
COc1ccccc1OC1CN(C(=O)Cc2c(C)nc3ccccn23)C1 | -17.73%
O=C(CCc1cc2n(n1)CCCN(C(=O)c1cccnc1)C2)NC1CC1 | -4.751%
COc1cccc(OC)c1CN1CC(O)CN(S(C)(=O)=O)CC1=O (configuration not stated) | 127.9%
Cc1cc(C2CCCN(C(=O)CCc3cscn3)C2)n[nH]1 (configuration not stated) | 93.55%
O=C(Nc1ccc(CC(=O)N2CCCC2)cc1)NC1CC1 | 116.7%
COc1ccc(OCc2cc(C(=O)N3CCOCC3)n[nH]2)c(Cl)c1 | -1.083%
COCCN1CCN(c2nc(O)cc(Cc3ccccc3F)n2)CC1 | 126.9%
O=C(NCCNc1ncccn1)N1CCc2ccccc2C1 | 8.02%
CCN(Cc1ccncc1)C(=O)c1cn(CCC2CCCCC2)nn1 | 4.586%
Cc1ncsc1CCN(C)C(=O)CN1CCOc2ccccc2C1 | 0.429%
Cc1ccoc1C(=O)N1Cc2c(Cn3ccnc3)nn(C)c2C1.O=C(O)C(F)(F)F | 12.61%
c1cc2c(cc1-c1noc3c1CN(C1CCC1)CC3)OCO2 | -7.391%
CCC(NS(=O)(=O)c1ccc(C(=O)NC2CC2)cc1)c1cnn(C)c1 (configuration not stated) | 100.7%
Cc1ccc(C(=O)NCC(O)c2ccc(F)c(F)c2)c(=O)[nH]1 (configuration not stated) | -52.3%
O=C1CCCN1Cc1nnn2c1CN(c1ncccn1)CCC2 | -7.828%
COc1cc2c(cc1CN1CCCCC1CN1CCOCC1)CCC2 (configuration not stated) | 26.24%
Cc1ccc(CNCCCNS(C)(=O)=O)c(Br)c1 | 3.842%
Cc1cnc(-c2cccc(-c3ccn(CCCO)n3)c2)nc1N(C)C | 89.78%
O=C(COC1CCCCC1)Nc1ccn(Cc2ccccn2)n1 | -1.457%
CNS(=O)(=O)c1ccc(CN2CCCN(Cc3ccncc3)CC2)cc1 | 21.96%
O=C1OC2(CCN(C3CCCOC3)CC2)CN1CCc1ccccc1 (configuration not stated) | 0.1893%
